Assay results as given in PubChem BioAssay.
Unmarked numbers belong to inactive results. For some of these results: Entries with a potency or affinity are not part of this list. The source made the active and inactive calls. Unless noted, no rule for the calls is given here.

Tests used:
[1] = antimalarial activity against Dd2 strain (AID 2302;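 active = growth inhibition above 50% at the single 2 µM test dose, taken to imply half-maximal potency below 2 µM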;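 also: 0% = DMSO untreated growth and 100% = chloroquine plus artemisinin killed control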); conditions: P. falciparum Dd2 in RBCs, LDH growth readout, 72 h; at 2 µM; hits give high values
[2] = human hepatoma cell viability loss – ATP luminescence, cytotoxicity control for P. falciparum antimalarial project, primary screen (AID 2303;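 active = inhibition above 50%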;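 also: 0% = DMSO wells and 100% = digitonin-killed cells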); conditions: HepG2 viability, 24-48 h, at 10 µM, hits give high values
[3] = target: L-lactate dehydrogenase (Plasmodium falciparum (isolate CDC / Honduras)) (UniProt Q27743); test: PfLDH activity inhibition – cell lysate, 3D7 strain, counter-screen for P. falciparum growth inhibition project (AID 2304);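 also: 0% = vehicle and 100% = reference inhibitor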; conditions: P. falciparum 3D7 crude extract, LDH APAD/NBT absorbance; at 2 µM; hits give high values
Chain of L-lactate dehydrogenase (Plasmodium falciparum (isolate CDC / Honduras)) (Q27743 whole entry, looked up): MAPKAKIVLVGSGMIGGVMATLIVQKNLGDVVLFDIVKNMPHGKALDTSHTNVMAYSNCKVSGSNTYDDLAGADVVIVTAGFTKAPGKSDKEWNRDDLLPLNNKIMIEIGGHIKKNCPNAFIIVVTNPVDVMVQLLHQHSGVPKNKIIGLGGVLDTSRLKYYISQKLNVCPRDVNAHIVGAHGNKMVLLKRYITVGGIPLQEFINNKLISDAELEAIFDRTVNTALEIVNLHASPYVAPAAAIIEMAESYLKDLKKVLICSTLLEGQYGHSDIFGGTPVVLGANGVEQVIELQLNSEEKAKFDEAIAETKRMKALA

[4] = inhibition of 3D7 malaria parasite growth – strain 3D7 (AID 2306);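 also: 0% = DMSO wells and 100% = chloroquine plus artemisinin control wells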; conditions: P. falciparum 3D7 erythrocytic growth, LDH absorbance, 72 h; at 2 µM; hits give high values
[5] = target: Calcium-dependent protein kinase 1 (Plasmodium falciparum (isolate 3D7)) (UniProt P62344); test: PfCDPK1 kinase inhibitors, biochemical, TCAMS library (AID 1159585; cut-off not given, nearly all actives have IC50 up to about 0.98 µM;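 also: inhibitors leave more ATP so luminescence rises with inhibition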); conditions: recombinant PfCDPK1, Kinase-Glo ATP depletion luminescence
Chain of Calcium-dependent protein kinase 1 (Plasmodium falciparum (isolate 3D7)) (P62344 whole entry, looked up): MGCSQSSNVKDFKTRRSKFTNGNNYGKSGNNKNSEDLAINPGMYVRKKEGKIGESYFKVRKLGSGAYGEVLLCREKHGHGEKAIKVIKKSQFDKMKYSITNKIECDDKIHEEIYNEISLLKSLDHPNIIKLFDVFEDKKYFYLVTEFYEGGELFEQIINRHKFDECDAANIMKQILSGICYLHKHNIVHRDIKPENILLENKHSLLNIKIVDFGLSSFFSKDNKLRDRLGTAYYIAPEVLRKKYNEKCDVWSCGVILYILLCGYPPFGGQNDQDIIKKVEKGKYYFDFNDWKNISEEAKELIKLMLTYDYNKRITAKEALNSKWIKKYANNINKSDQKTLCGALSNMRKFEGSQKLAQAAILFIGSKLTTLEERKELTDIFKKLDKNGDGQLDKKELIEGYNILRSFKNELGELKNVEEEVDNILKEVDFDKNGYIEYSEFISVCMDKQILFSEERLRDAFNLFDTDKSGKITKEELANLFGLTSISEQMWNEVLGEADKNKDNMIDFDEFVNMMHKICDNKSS

[6] = target: Plasmodium falciparum protein kinase 6 (PK6, PF3D7_1337100) (UniProt Q8IDW1); test: PfPK6 kinase inhibitors, biochemical, TCAMS library (AID 1159586); conditions: recombinant PfPK6, Kinase-Glo ATP depletion luminescence
Chain of Plasmodium falciparum protein kinase 6 (PK6, PF3D7_1337100) (Q8IDW1 1-305): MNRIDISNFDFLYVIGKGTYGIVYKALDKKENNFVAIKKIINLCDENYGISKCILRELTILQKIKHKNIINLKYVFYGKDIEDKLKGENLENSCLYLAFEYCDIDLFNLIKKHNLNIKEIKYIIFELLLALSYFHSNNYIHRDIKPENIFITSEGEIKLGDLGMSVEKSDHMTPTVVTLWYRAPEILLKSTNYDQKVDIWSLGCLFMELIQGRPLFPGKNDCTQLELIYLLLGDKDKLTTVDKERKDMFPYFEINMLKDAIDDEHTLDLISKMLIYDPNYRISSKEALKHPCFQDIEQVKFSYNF

[7] = target: Protein kinase 7 (PK7), Plasmodium falciparum 3D7 (PF3D7_0213400) (UniProt Q7YTF7); test: inhibition of Plasmodium PK7 catalytic activity – biochemical, TCAMS antimalarial set, Kinase-Glo luminescence (AID 1159587); conditions: recombinant PfPK7, Kinase-Glo ATP depletion luminescence
Chain of Protein kinase 7 (PK7), Plasmodium falciparum 3D7 (PF3D7_0213400) (Q7YTF7 1-343): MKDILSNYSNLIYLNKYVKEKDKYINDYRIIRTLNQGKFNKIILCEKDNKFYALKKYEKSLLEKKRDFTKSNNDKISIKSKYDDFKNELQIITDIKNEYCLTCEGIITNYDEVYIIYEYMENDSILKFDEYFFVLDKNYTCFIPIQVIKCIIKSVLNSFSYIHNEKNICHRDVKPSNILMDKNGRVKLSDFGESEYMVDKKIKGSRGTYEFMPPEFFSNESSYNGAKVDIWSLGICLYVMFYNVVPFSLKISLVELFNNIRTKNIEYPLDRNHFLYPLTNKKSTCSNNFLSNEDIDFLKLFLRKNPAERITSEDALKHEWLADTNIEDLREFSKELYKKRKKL

[8] = target: Calcium-dependent protein kinase 4 (Plasmodium falciparum (isolate 3D7)) (UniProt Q8IBS5); test: PfCDPK4 kinase inhibitors, biochemical, TCAMS library (AID 1159588; cut-off not given, nearly all actives have IC50 up to about 0.91 µM); conditions: recombinant PfCDPK4, Kinase-Glo ATP depletion luminescence
Chain of Calcium-dependent protein kinase 4 (Plasmodium falciparum (isolate 3D7)) (Q8IBS5 whole entry, looked up): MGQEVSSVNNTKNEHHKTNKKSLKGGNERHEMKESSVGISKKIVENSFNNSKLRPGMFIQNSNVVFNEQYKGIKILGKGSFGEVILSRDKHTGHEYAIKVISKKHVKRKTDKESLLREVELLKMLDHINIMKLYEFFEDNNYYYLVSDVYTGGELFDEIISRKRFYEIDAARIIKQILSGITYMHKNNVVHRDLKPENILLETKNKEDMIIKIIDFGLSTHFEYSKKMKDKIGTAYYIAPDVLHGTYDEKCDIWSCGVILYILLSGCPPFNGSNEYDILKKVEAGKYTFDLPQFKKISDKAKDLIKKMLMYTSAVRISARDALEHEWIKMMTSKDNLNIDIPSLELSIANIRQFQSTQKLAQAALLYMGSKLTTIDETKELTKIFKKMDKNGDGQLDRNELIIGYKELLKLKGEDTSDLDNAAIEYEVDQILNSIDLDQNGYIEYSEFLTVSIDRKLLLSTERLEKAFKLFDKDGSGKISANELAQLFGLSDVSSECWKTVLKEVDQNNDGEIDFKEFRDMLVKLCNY

Row | SMILES | growth inhibition [1] | inhibition [2] | inhibition [3] | growth inhibition [4] | outcome [5] | outcome [6] | outcome [7] | outcome [8]
1 | CC(C)COc1ccc(Cl)cc1Cc1nc(-c2nc3ccc(CN(C)C)cc3[nH]2)co1 | 87% (active) | 14% | 5% | 97% (active) | inactive | inactive | inactive | inactive
2 | CN(C)C(CNc1ncnc2cc(Cl)ccc12)Cc1ccccc1 (stereo not drawn) | 88% (active) | 13% | -4% | 96% (active) | inactive | inactive | inactive | inactive
3 | N#Cc1ccc(CN2CCCN(c3ccc(NC(=O)c4ccc(F)cc4)cc3)CC2)cc1 | 61% (active) | 12% | -2% | 90% (active) | inactive | inactive | inactive | inactive
4 | O=C(Nc1cccc(-c2cccc(-c3ccc(F)cc3)n2)c1)c1ccc([N+](=O)[O-])o1 | 42% | 100% (active) | 4% | 99% (active) | inactive | inactive | inactive | inactive
5 | CN(C)CCOc1cc(NC(=O)Nc2ccc(-c3ccncc3)c(Cl)c2)ccc1I | 100% (active) | 43% | 4% | 101% (active) | inactive | inactive | inactive | inactive
6 | O=C(Cc1ccccc1)NC(CCN1CCC(NC(=O)c2ccc(Cl)cc2)CC1)c1ccc(Cl)c(Cl)c1 (stereo not drawn) | 23% | 17% | -2% | 85% (active) | inactive | inactive | inactive | inactive
7 | Fc1cccc(COc2ccc(Nc3ncnc4ccc(C#C[C@H]5CCCN5)cc34)cc2Cl)c1 | 26% | 7% | -2% | 91% (active) | inactive | inactive | inactive | inactive
8 | COc1cc(F)c2nccc([C@@H](O)CN3CCC(NCc4ccc5c(n4)NC(=O)CS5)CC3)c2c1 | 25% | 23% | -4% | 103% (active) | inactive | inactive | inactive | inactive
9 | Cn1nc(C(F)(F)F)c(-c2ccc(Br)cc2)c1NC(=O)Nc1ccc(F)cc1F | 99% (active) | 16% | 0% | 99% (active) | inactive | inactive | inactive | inactive
10 | CN(C)c1ccc(CN2CCC(NC(=O)c3ccc(-c4ccccc4F)s3)CC2)cc1 | 27% | 41% | -3% | 86% (active) | inactive | inactive | inactive | inactive
11 | COc1cc(CNCCCCCCNCc2cc(OC)c(OC)c3ccccc23)c2ccccc2c1OC | 100% (active) | 100% (active) | -1% | 100% (active) | inactive | inactive | inactive | inactive
12 | O=C(Nc1ccc(OC2CCN(Cc3ccc(F)cc3)CC2)c(Cl)c1)c1ccccc1 | 89% (active) | 16% | -4% | 90% (active) | inactive | inactive | inactive | inactive
13 | NC1CCCN(Cc2cccc(-c3ccc(-c4nc5ccccc5[nH]4)s3)c2)C1 (stereo not drawn) | 88% (active) | 21% | -2% | 98% (active) | inactive | inactive | inactive | inactive
14 | CCCCc1cc(NC2CCN(C)CC2)nc(Nc2ccccc2)n1 | 29% | 7% | -2% | 103% (active) | inactive | inactive | inactive | inactive
15 | COc1ccc(-c2cccc(NC(=O)c3ccc(C#N)cc3)c2)cc1CNC(C)C | 14% | 25% | -1% | 100% (active) | inactive | inactive | inactive | inactive
16 | CCNc1cc(C(=O)N[C@@H](Cc2ccccc2)[C@H](O)CNCc2cccc(OC)c2)c(OC)c(N2CCCCS2(=O)=O)c1 | 96% (active) | 11% | -8% | 97% (active) | inactive | inactive | inactive | inactive
17 | O=C(N[C@H]1CCN(Cc2ccc(OCCCN3CCCCC3)cc2)C1)c1ccc2ccccc2c1 | 32% | 8% | 5% | 97% (active) | inactive | inactive | inactive | inactive
18 | Cc1ccc(-c2ccc(Cl)cc2Oc2cnc(N)nc2N)o1 | 3% | 15% | -2% | 102% (active) | inactive | inactive | inactive | inactive
19 | CC(=O)NCCNc1nccc(N2CCc3ncnc(Nc4ccc(OCc5cccc(F)c5)c(Cl)c4)c3C2)n1 | 100% (active) | 10% | 5% | 100% (active) | inactive | inactive | inactive | inactive
20 | Cc1nccc2c(NC(=O)N[C@@H]3CCN(c4ncc(C(F)(F)F)cc4Br)C3)cccc12 | 27% | 21% | -4% | 96% (active) | inactive | inactive | inactive | inactive
21 | O=C(NCCCCN1CCC(c2ccc3c(c2OCC2CC2)CCCC3)CC1)c1ccc(NC(=O)c2ccc(Cl)cc2)cc1 | 93% (active) | 23% | -4% | 101% (active) | inactive | inactive | inactive | inactive

Row | SMILES | growth inhibition [1] | inhibition [2] | inhibition [3] | growth inhibition [4] | outcome [5] | outcome [6] | outcome [7] | outcome [8]
22 | COc1cccc2c(NN=Cc3cccc(Cl)c3)ccnc12 | 77% (active) | 19% | 6% | 101% (active) | inactive | inactive | inactive | inactive
23 | CN1CCN(Cc2ccc(-c3cccc(-c4nc5ccccc5[nH]4)c3)cc2)CC1 | 6% | 21% | 3% | 93% (active) | inactive | inactive | inactive | inactive
24 | O=C(N[C@H]1CCN(Cc2ccc(OCCN3CCNCC3)c(Br)c2)C1)c1ccc(Cl)c(Cl)c1 | 36% | 69% (active) | 5% | 101% (active) | inactive | inactive | inactive | inactive
25 | CCC(C)NS(=O)(=O)c1ccc2nc(Nc3ccc(C)c(Cl)c3)n([C@H](C)C(C)(C)C)c2c1 (stereo partly drawn) | 100% (active) | 8% | -5% | 98% (active) | inactive | inactive | inactive | inactive
26 | O=C(Cc1ccc(-c2ccccc2)cc1)N[C@H]1CCN(Cc2ccc(OCCCN3CCCCC3)cc2)C1 | 27% | 36% | 0% | 99% (active) | inactive | inactive | inactive | inactive
27 | CN(C)CCC(O)C=C(c1ccc(Cl)cc1)c1ccc(Cl)cc1 (stereo not drawn) | 85% (active) | 33% | 1% | 93% (active) | inactive | inactive | inactive | inactive
28 | O=C(NCC1CCC(C(=O)NCCN2CCCCC2)CC1)c1ccc(O)c(-c2ccc(Cl)c(Cl)c2)c1 (stereo not drawn) | 22% | -5% | -1% | 91% (active) | inactive | inactive | inactive | inactive
29 | COc1c(C2CCN(CCCCNC(=O)c3cc(-c4ccc(Cl)cc4)[nH]c3C)CC2)ccc2c1CCCC2 | 91% (active) | 53% (active) | -6% | 100% (active) | inactive | inactive | inactive | inactive
30 | N#Cc1ccc(CN2CCC(Oc3ccc(NC(=O)c4ccco4)cc3Cl)C2)cc1 (stereo not drawn) | 95% (active) | 13% | -2% | 95% (active) | inactive | inactive | inactive | inactive
31 | CN1CCCN(Cc2ccc(-c3ccc(NS(=O)(=O)c4cccc5cccnc45)cc3)cc2)CC1 | 85% (active) | 35% | 5% | 99% (active) | inactive | inactive | inactive | inactive
32 | c1cc(CNCCN2CCNCC2)cc(-c2ccc(-c3nc4ccccc4[nH]3)cc2)c1 | 11% | 3% | -3% | 98% (active) | inactive | inactive | inactive | inactive
33 | CC(C)CNc1c2c(nc3cnn(-c4c5c(nc6cn[nH]c46)CCCC5)c13)CCCC2 | -2% | 7% | -5% | 100% (active) | inactive | inactive | inactive | inactive
34 | CCOc1cc(C(=O)Nc2ccc(-c3nc4ccccc4[nH]3)cc2)cc(OCC)c1OCC | 94% (active) | 42% | -2% | 100% (active) | inactive | inactive | inactive | inactive
35 | COc1cc(C2C(Oc3ccccc3)C(=O)N2Cc2ccc(F)cc2)cc(OC)c1OC (stereo not drawn) | 97% (active) | -2% | 4% | 100% (active) | inactive | inactive | inactive | inactive
36 | CC1(C)N=C(N)N=C(N)N1OCCc1ccccc1 | 95% (active) | 70% (active) | 2% | 96% (active) | inactive | inactive | inactive | inactive
37 | CCn1c(Sc2ccc(C#N)c([N+](=O)[O-])c2)nnc1-c1cccc(Cl)c1 | 88% (active) | -5% | -2% | 95% (active) | inactive | inactive | inactive | inactive
38 | CCc1nonc1NC(=O)c1oc2c(C)c(C)ccc2c1C | 64% (active) | 1% | -3% | 89% (active) | inactive | inactive | inactive | inactive
39 | CCCCCCCn1c2c(c(=N)c3c1CCC3)CCCC2 | 98% (active) | 46% | 1% | 98% (active) | inactive | inactive | inactive | inactive
40 | Cc1ccc(/C=C/C(=O)NC2CCC(N3CCC(c4ccccc4C)CC3)CC2)cc1F (stereo not drawn) | 18% | 51% (active) | 2% | 96% (active) | inactive | inactive | inactive | inactive
41 | O=C(COc1ccccc1Cl)N1CCc2cc3nccc(N4CCN5CCC[C@H]5C4)c3cc21 | 99% (active) | 4% | -1% | 91% (active) | inactive | inactive | inactive | inactive
